Experimental data taken from PubChem BioAssay (NCI).
The panel holds about 79,000 compounds, 15% with a hit somewhere; the sample as a whole holds those more often. The source made the active and inactive calls. No stated cut-off is given here; in the data, active means growth inhibition above about 70%; inactive means the rest.

assay: NCI Yeast Anticancer Drug Screen. Data for the bub3 strain (AID 167); details: S. cerevisiae bub3 mutant strain, at 50.0 µM, active compounds read high
Outline: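 In this screen, a yeast mutant lacking normal mitotic checkpoint function is challenged with compound. Relative growth versus vehicle gives the inhibition value.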

**Q.** Which growth inhibition does the source give for `O=[N+]([O-])c1ccccc1N=Nc1c(O)[nH]c2c(Cl)cc(Cl)cc12` here?
**A.** The growth inhibition was -45.4% (inactive).

**Q.** For `CC1=CCC2N=C(c3ccccc3)CC2(C)C1=O` (stereo unspecified), which growth inhibition is on record?
**A.** Its growth inhibition is -46.2% (inactive).

**Q.** Which growth inhibition does the source give for `CCN(CC)CCOc1ccc(/C(C#N)=C/c2ccc(OCCN3CCCCC3)cc2)cc1` here?
**A.** The growth inhibition was 26.2% (inactive).

**Q.** For `O=C1c2cc([N+](=O)[O-])ccc2-c2c(Cl)cc(NC(=O)C(F)(F)F)cc21`, which growth inhibition is on record?
**A.** Its growth inhibition is 6.9% (inactive).

**Q.** Which growth inhibition does the source give for `COc1ccc(C2SCC(=O)N2c2nncs2)cc1F` (stereo unspecified) here?
**A.** The growth inhibition was 12.6% (inactive).

**Q.** With `CC(=O)OCC1OC(OC(C)=O)C(NS(=O)(=O)Cc2ccccc2)C(OC(C)=O)C1OC(C)=O` (stereo unspecified) as the compound, how does the growth inhibition read?
**A.** Its growth inhibition is -1.2% (inactive).

**Q.** Which growth inhibition does the source give for `COc1ccc(/C=C2\C=Cc3ccccc32)cc1OC` here?
**A.** The growth inhibition was 10.7% (inactive).

**Q.** Which growth inhibition does the source give for `Cc1ccc(N2C(=O)CS/C2=C(\C#N)c2nc3ccccc3[nH]2)cc1` here?
**A.** The growth inhibition was -76.8% (inactive).

**Q.** For `CCN(CC)/C(C=[N+]=[N-])=N\C(N)=N\S(=O)(=O)c1ccc(OC)cc1`, which growth inhibition is on record?
**A.** Its growth inhibition is 4.05% (inactive).

**Q.** With `O=C1c2ccccc2C(=O)N1CNc1cccc(NCN2C(=O)c3ccccc3C2=O)c1` as the compound, how does the growth inhibition read?
**A.** Its growth inhibition is 1.2% (inactive).

**Q.** With `CCN(CC)CC(O)c1cccc2cc(Cl)ccc12` (stereo unspecified) as the compound, how does the growth inhibition read?
**A.** The growth inhibition was -2.55% (inactive).

**Q.** Which growth inhibition does the source give for `C=C1C(=O)OC2CCCC(O)C12` (stereo unspecified) here?
**A.** Its growth inhibition is -12.2% (inactive).

**Q.** With `CCSC(SCC)C(SCC)C(OC(=O)c1ccccc1)C(OC(=O)c1ccccc1)C(COC(=O)c1ccccc1)OC(=O)c1ccccc1` (stereo unspecified) as the compound, how does the growth inhibition read?
**A.** Its growth inhibition is 4.25% (inactive).

**Q.** With `O=C(O)C(CO)Nc1ccccc1` (stereo unspecified) as the compound, how does the growth inhibition read?
**A.** The growth inhibition was -0.65% (inactive).

**Q.** Which growth inhibition does the source give for `N#CCCP(=O)(O)CO` here?
**A.** The growth inhibition was 3.9% (inactive).

**Q.** With `COc1ccc(O)c(C(=O)O)c1` as the compound, how does the growth inhibition read?
**A.** The growth inhibition was -3.35% (inactive).
